We go through five compounds from PubChem BioAssay (EPA / NIEHS).

Test [1] can be described thus: ATG_TCF_b_cat_CIS: Attagene CIS-FACTORIAL HepG2 Assay for human T-Cell-Factor with beta-catenin (TCF/b-cat) (AID 2282965; active = hit-call score of the fitted dose curve at least 0.9, where 1 is the maximum; inactive = score below 0.9). The following applies: HepG2 TCF/beta-catenin cis-reporter transcription, actives raise or lower the signal. The method in brief:
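In this cis-format system, transfected HepG2 cells report endogenous transcription factor activity. Readout after 24 h exposure is reporter transcript abundance from RT-PCR and capillary electrophoresis, analysed for gain or loss of signal versus DMSO.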

The nature of test [2]: ATG_TAL_CIS: Attagene CIS-FACTORIAL HepG2 Assay for human TAL Basal Promoter (AID 2282966; active = hit-call score of the fitted dose curve at least 0.9, where 1 is the maximum; inactive = score below 0.9;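 also: background control endpoint measuring basal TAL promoter reporter mRNA not a specific factor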). To be noted: HepG2 Attagene cis-factorial TAL promoter reporter; actives raise or lower the signal. An outline of the steps: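 After 24 hours of chemical exposure, transfected HepG2 cells yielded RNA that was converted to 6-FAM-labelled, HpaI-digested reporter fragments for capillary electrophoresis. Values derive from bidirectional fitting against DMSO controls.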

The nature of test [3]: ATG_TGFb_CIS: Attagene CIS-FACTORIAL HepG2 Assay for human Transforming Growth Factor (TGF) (AID 2282967; active = hit-call score of the fitted dose curve at least 0.9, where 1 is the maximum; inactive = score below 0.9). To be noted: HepG2 Attagene CIS TGFb reporter, mRNA transcription; actives raise or lower the signal. An outline of the steps:
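Transient MRTU transfection of HepG2 (FuGene 6). Dose 24 h. TriZol RNA, oligo(dT) RT, PCR, 6-FAM primer extension, HpaI cut, CE. Bidirectional fit, DMSO = baseline.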

The nature of test [4]: ATG_VDRE_CIS: Attagene CIS-FACTORIAL HepG2 Assay for human Vitamin D Receptor Element (VDRE) (AID 2282968; active = hit-call score of the fitted dose curve at least 0.9, where 1 is the maximum; inactive = score below 0.9). To be noted: HepG2 VDRE cis-reporter transcription, actives raise or lower the signal. The method in brief:
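Transfected HepG2 reporter cells, chemical treatment 24 h. RNA isolated, cDNA amplified with reporter-specific primers, products analysed by capillary electrophoresis. Endpoint fitted in both directions versus DMSO.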

Test [5] has as its target Estrogen receptor (Homo sapiens) (UniProt P03372). In words: ATG_ERa_TRANS: Attagene TRANS-FACTORIAL HepG2 Assay for human Estrogen Receptor alpha (ERa) (AID 2282970). To be noted: HepG2 Attagene TRANS ERa GAL4 reporter, mRNA. An outline of the steps: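 Liver-derived HepG2 cells expressing chimeric nuclear receptor-Gal4 proteins from transient transfection were exposed for 24 hours. Gain of reporter mRNA signal versus DMSO, read by capillary electrophoresis of FAM-labelled PCR products, was recorded.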

The target in test [6] is Steroid hormone receptor ERR1 (Homo sapiens) (UniProt P11474). In words: ATG_ERRa_TRANS: Attagene TRANS-FACTORIAL HepG2 Assay for human Estrogen-Related Receptor alpha (ERRa) (AID 2282971). To be noted: HepG2 Attagene TRANS reporter, ERRa transactivation. The method in brief: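 Reporter transcript induction was quantified by RT-PCR and capillary electrophoresis of FAM-labelled, HpaI-cut products after 24 h treatment of HepG2 cells carrying transiently transfected GAL4-UAS reporter units and an exogenous ERRa-Gal4 fusion; activity scored as increase over DMSO.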
Sequence of Steroid hormone receptor ERR1 (Homo sapiens) (P11474 whole entry, looked up, the tested form may be a part): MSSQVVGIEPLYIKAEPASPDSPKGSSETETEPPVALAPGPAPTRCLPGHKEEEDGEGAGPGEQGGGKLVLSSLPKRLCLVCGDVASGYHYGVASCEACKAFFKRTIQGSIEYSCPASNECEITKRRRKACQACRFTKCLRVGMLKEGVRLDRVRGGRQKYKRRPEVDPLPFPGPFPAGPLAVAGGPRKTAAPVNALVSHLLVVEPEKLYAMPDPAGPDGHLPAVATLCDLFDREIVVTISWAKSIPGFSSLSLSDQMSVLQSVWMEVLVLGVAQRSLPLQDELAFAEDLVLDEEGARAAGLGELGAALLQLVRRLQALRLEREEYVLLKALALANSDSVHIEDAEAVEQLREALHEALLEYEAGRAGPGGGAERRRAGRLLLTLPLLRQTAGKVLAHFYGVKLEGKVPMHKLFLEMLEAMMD

Test [7] deals with X-box-binding protein 1 (Homo sapiens) (UniProt P17861). In words: ATG_Xbp1_CIS: Attagene CIS-FACTORIAL HepG2 Assay for human X-box Binding Protein 1 (XBP1) (AID 2282972; active = hit-call score of the fitted dose curve at least 0.9, where 1 is the maximum; inactive = score below 0.9). To be noted: HepG2 XBP1 cis-element reporter, Attagene multiplex; actives raise or lower the signal. An outline of the steps:
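Multiplexed cis-reporter readout in transfected HepG2 liver cells. Exposure lasted 24 hours. Activity in either direction was fitted against DMSO as negative control and baseline.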

The nature of test [8]: ATG_M_19_TRANS: Attagene TRANS-FACTORIAL HepG2 Assay for M19 Transcription Factor (Internal Marker) (AID 2282974). The following applies: HepG2 Attagene TRANS-FACTORIAL M19 internal marker reporter. An outline of the steps: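 Background-control readout: after 24 h chemical exposure of transfected HepG2 carrying GAL4-driven reporter units, RNA was reverse-transcribed, amplified, fluorescently labeled and sized by capillary electrophoresis; gain-of-signal fit against DMSO.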

In test [9] the target is Estrogen-related receptor gamma (Homo sapiens) (UniProt P62508). In words: ATG_ERRg_TRANS: Attagene TRANS-FACTORIAL HepG2 Assay for human Estrogen-Related Receptor gamma (ERRg) (AID 2282977).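 Also: hits increase reporter signal over DMSO so potencies reflect activators.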 To be noted: HepG2 Attagene TRANS reporter, ERRg transactivation. The method in brief: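 Readout: fluorescent reporter-mRNA fragments resolved by capillary electrophoresis after RT-PCR and HpaI cut. Cells: transiently transfected HepG2 carrying GAL4-UAS reporters driven by exogenous NR-Gal4 chimeras, dosed 24 h. Activity fitted upward relative to DMSO baseline.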

Test [10] deals with Glucocorticoid receptor (Homo sapiens) (UniProt P04150). In words: ATG_GR_TRANS: Attagene TRANS-FACTORIAL HepG2 Assay for human Glucocorticoid Receptor (GR) (AID 2282978).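 Also: activators score as hits since higher reporter transcript over DMSO is fitted.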 To be noted: HepG2 Attagene TRANS GR reporter, mRNA transcription. An outline of the steps: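 Readout is reporter transcript from a chimeric GR-Gal4 acting on GAL4-UAS in transfected human HepG2 liver cells after 24 h exposure, quantified by RT-PCR and capillary electrophoresis. Activation fitted upward against DMSO.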
Sequence of Glucocorticoid receptor (Homo sapiens) (P04150 whole entry, looked up, the tested form may be a part): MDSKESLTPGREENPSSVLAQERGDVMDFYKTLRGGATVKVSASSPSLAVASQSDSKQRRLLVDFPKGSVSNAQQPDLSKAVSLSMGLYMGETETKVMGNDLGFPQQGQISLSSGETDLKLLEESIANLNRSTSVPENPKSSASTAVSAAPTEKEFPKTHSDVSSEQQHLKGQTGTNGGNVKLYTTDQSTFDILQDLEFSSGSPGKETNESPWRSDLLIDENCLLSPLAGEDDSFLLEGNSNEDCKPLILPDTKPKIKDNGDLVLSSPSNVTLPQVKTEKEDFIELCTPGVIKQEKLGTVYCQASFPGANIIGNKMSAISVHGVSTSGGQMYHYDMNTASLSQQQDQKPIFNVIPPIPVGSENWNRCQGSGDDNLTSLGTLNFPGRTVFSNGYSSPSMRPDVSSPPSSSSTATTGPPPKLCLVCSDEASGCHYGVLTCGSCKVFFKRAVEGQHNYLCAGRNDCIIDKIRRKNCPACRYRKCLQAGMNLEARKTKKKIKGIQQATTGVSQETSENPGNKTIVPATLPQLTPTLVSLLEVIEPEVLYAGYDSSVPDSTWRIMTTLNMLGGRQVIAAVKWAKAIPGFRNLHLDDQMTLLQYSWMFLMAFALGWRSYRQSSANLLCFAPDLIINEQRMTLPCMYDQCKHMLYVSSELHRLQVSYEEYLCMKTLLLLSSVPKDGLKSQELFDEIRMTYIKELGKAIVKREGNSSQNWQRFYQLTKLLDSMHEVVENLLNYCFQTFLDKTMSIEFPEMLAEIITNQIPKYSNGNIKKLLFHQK

Test [11] has as its target Bile acid receptor (Homo sapiens) (UniProt Q96RI1). In words: ATG_FXR_TRANS: Attagene TRANS-FACTORIAL HepG2 Assay for Farnesoid X Receptor (FXR) (AID 2282979).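 Also: hits raise reporter mRNA above DMSO so AC50 marks FXR activation.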 To be noted: HepG2 Attagene TRANS FXR-GAL4 reporter transcription. An outline of the steps:
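Transient transfection of HepG2 with multiplexed GAL4-UAS reporter units; exogenous FXR-GAL4 chimera. Dose 24 h → TriZol RNA → oligo(dT) RT → PCR, 6-FAM primer extension, HpaI cut → CE. Gain vs DMSO.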

In test [12] the target is Oxysterols receptor LXR-alpha (Homo sapiens) (UniProt Q13133). In words: ATG_LXRa_TRANS: Attagene TRANS-FACTORIAL HepG2 Assay for human Liver X Receptor alpha (LXRa) (AID 2282980). To be noted: HepG2 Attagene TRANS reporter, LXRa transactivation. An outline of the steps: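 Transfect HepG2 with GAL4-UAS multiplex reporter constructs (TRANS format, chimeric receptor-GAL4); treat 24 h; extract RNA, reverse-transcribe, PCR-amplify, FAM-label, HpaI-digest; resolve fragments by capillary electrophoresis. Upward response vs DMSO.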
Sequence of Oxysterols receptor LXR-alpha (Homo sapiens) (Q13133 whole entry, looked up, the tested form may be a part): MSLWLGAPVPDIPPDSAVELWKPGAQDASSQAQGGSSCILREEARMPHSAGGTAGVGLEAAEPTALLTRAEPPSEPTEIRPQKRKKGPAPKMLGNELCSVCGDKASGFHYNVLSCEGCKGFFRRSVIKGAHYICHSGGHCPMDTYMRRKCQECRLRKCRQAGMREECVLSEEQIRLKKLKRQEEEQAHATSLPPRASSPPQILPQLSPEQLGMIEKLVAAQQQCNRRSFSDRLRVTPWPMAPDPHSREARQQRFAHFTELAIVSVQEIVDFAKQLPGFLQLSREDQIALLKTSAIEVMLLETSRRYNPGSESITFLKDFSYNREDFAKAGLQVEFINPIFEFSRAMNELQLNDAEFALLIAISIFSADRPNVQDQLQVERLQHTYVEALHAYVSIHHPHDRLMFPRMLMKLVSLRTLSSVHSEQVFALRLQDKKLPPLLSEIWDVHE

Test [13] in a line: ATG_M_06_TRANS: Attagene TRANS-FACTORIAL HepG2 Assay for M06 Transcription Factor (Internal Marker) (AID 2282983).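 Also: reporter transcript level by RT-PCR then capillary electrophoresis fluorescence.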 To be noted: HepG2 Attagene TRANS M06 internal marker reporter. The method in brief: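 Background control endpoint: reporter mRNA from transiently transfected HepG2 after 24 h dosing, detected by RT-PCR with capillary electrophoresis fluorescence. Analysed for gain versus DMSO.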

Test [14] is described as follows: ATG_M_32_TRANS: Attagene TRANS-FACTORIAL HepG2 Assay for M32 Transcription Factor (Internal Marker) (AID 2282984).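 Also: transcript level of a background control reporter unit measured by RT-PCR and capillary electrophoresis.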 To be noted: HepG2 Attagene TRANS M32 internal marker reporter. An outline of the steps: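 Fluorescence-detected mRNA induction, HepG2 liver cells, 24 h after dosing. Multiple GAL4-UAS reporter units introduced by transient transfection; background-control endpoint analysed for gain of signal against DMSO.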

For test [15], the target named is Transcriptional activator Myb (Homo sapiens) (UniProt P10242). In words: ATG_Myb_CIS: Attagene CIS-FACTORIAL HepG2 Assay for human Myeloblastosis (Myb) Proto-Oncogene Transcription Factor (AID 2282986; active = hit-call score of the fitted dose curve at least 0.9, where 1 is the maximum; inactive = score below 0.9). The following applies: HepG2 Attagene CIS-FACTORIAL Myb reporter transcription; actives raise or lower the signal. The method in brief:
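Reporter mRNA is quantified by RT-PCR and capillary electrophoresis 24 h after dosing HepG2 cells transfected with cis-regulated reporter units, which track endogenous transcription factor activity. Gain and loss of signal are fitted versus DMSO baseline.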

In test [16] the target is Nuclear receptor subfamily 1 group I member 3 (Homo sapiens) (UniProt Q14994). In words: ATG_CAR_TRANS: Attagene TRANS-FACTORIAL HepG2 Assay for human Constitutive Androstane Receptor (CAR) (AID 2282969).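 Also: activators raise reporter mRNA above DMSO so AC50 marks induction.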 The following applies: HepG2 Attagene TRANS-FACTORIAL CAR reporter. The method in brief:
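Steps: transient transfection of HepG2 with multiple GAL4-UAS reporter units; 24 h compound incubation; RNA isolation, RT-PCR, 6-FAM primer extension, HpaI digest; capillary electrophoresis. Gain-of-signal relative to DMSO negative control.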

Test [17] in a line: ATG_GAL4_TRANS: Attagene TRANS-FACTORIAL HepG2 Assay for GAL4 (Internal Marker) (AID 2282976). The following applies: HepG2 Attagene TRANS GAL4 internal marker reporter. An outline of the steps: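 First, HepG2 cells were transfected with reporter units under GAL4-UAS control. Next, they were treated with chemical for 24 h. Finally, RNA was reverse-transcribed, PCR-amplified, FAM-labelled and resolved by capillary electrophoresis, with induction scored against DMSO.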

The target in test [18] is Oxysterols receptor LXR-beta (Homo sapiens) (UniProt P55055). In words: ATG_LXRb_TRANS: Attagene TRANS-FACTORIAL HepG2 Assay for human Liver X Receptor beta (LXRb) (AID 2282981). The following applies: HepG2 Attagene TRANS GAL4-LXRb reporter, mRNA. An outline of the steps: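 Liver-derived HepG2 cells transfected with Gal4-responsive reporters were dosed for 24 h. Activation was scored as rise in reporter mRNA, by RT-PCR and capillary electrophoresis, above DMSO baseline.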
Sequence of Oxysterols receptor LXR-beta (Homo sapiens) (P55055 whole entry, looked up, the tested form may be a part): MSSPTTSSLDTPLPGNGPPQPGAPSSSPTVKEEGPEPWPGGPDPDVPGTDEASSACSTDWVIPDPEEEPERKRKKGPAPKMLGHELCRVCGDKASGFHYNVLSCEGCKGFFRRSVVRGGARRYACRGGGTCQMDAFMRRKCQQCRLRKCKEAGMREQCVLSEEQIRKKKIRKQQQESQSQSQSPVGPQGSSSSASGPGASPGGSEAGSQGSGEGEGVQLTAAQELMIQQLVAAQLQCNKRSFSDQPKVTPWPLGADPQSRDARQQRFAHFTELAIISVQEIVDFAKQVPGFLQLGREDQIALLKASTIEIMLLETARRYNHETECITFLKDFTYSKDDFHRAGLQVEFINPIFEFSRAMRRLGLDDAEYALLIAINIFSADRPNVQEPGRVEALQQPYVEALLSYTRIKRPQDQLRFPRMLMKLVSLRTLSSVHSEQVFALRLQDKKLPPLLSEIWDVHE

Test [19] deals with Hepatocyte nuclear factor 4-alpha (Homo sapiens) (UniProt P41235). In words: ATG_HNF4a_TRANS: Attagene TRANS-FACTORIAL HepG2 Assay for human Hepatocyte Nuclear Factor 4 alpha (HNF4a) (AID 2282982). To be noted: HepG2 HNF4a transactivation reporter, mRNA readout. An outline of the steps: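 Using HepG2 liver cells transfected with GAL4-UAS reporter units, chemical-induced mRNA increases were assessed after 24 hours. Fluorescent RT-PCR fragments were separated by capillary electrophoresis and compared with DMSO negative controls.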
Sequence of Hepatocyte nuclear factor 4-alpha (Homo sapiens) (P41235 whole entry, looked up, the tested form may be a part): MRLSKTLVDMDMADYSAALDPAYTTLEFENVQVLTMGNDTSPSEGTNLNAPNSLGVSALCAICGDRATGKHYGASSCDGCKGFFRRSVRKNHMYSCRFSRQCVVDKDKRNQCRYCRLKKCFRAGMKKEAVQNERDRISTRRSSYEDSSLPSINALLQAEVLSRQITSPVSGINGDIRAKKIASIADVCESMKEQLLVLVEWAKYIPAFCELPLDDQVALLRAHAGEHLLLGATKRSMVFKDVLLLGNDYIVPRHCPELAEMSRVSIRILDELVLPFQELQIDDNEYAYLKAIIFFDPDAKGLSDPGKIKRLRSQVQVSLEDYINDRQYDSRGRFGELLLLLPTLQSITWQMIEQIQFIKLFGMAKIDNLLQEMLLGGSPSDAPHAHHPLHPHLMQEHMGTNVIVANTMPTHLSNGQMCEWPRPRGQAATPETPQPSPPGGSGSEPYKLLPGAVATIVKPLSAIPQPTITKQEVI

As a reminder, the AC50 is the concentration giving half of the maximal activity seen.

Records with an inconclusive call do not appear. Active and inactive are the calls of the source. The calls were made as follows, unless noted: active = hit-call score of the fitted dose curve at least 0.9, where 1 is the maximum; inconclusive = response in the unintended direction; inactive = score below 0.9.

Sequence of Estrogen receptor (Homo sapiens) (P03372 whole entry, looked up, the tested form may be a part): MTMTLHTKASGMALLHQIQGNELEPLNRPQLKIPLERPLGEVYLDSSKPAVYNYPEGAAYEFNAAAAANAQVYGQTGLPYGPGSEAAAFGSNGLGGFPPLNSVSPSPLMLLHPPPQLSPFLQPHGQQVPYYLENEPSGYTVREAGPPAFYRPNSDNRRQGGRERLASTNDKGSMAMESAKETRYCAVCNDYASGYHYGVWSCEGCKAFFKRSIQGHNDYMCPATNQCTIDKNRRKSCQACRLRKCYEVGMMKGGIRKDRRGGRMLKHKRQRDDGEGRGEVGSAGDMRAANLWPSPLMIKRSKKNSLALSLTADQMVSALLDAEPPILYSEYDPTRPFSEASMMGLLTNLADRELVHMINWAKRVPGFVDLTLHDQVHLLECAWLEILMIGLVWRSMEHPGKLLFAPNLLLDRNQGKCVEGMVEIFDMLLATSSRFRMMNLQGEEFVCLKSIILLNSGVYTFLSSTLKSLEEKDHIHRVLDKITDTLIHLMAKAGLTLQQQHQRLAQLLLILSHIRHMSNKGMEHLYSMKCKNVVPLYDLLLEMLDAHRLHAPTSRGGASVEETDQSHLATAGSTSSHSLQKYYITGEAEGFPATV
Sequence of Bile acid receptor (Homo sapiens) (Q96RI1 whole entry, looked up, the tested form may be a part): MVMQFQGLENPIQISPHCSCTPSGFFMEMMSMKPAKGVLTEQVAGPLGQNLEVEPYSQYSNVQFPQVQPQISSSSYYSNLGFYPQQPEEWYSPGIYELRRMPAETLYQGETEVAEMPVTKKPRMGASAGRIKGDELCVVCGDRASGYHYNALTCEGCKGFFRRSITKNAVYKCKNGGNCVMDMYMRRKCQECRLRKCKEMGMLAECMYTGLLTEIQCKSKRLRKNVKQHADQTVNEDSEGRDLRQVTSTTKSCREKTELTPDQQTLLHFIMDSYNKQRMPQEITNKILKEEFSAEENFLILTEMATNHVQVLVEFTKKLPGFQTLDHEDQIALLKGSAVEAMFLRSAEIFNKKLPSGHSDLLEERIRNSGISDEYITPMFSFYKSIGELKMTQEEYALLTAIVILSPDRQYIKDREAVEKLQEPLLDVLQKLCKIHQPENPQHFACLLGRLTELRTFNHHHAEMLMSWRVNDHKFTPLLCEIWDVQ
Sequence of X-box-binding protein 1 (Homo sapiens) (P17861 whole entry, looked up): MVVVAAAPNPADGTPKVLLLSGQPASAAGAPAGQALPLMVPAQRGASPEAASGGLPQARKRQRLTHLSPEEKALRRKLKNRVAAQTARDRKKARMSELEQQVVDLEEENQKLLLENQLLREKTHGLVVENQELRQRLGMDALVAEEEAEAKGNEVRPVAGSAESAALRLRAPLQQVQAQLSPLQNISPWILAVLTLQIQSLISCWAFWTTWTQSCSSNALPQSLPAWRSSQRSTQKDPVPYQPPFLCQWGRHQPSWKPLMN
Sequence of Transcriptional activator Myb (Homo sapiens) (P10242 whole entry, looked up): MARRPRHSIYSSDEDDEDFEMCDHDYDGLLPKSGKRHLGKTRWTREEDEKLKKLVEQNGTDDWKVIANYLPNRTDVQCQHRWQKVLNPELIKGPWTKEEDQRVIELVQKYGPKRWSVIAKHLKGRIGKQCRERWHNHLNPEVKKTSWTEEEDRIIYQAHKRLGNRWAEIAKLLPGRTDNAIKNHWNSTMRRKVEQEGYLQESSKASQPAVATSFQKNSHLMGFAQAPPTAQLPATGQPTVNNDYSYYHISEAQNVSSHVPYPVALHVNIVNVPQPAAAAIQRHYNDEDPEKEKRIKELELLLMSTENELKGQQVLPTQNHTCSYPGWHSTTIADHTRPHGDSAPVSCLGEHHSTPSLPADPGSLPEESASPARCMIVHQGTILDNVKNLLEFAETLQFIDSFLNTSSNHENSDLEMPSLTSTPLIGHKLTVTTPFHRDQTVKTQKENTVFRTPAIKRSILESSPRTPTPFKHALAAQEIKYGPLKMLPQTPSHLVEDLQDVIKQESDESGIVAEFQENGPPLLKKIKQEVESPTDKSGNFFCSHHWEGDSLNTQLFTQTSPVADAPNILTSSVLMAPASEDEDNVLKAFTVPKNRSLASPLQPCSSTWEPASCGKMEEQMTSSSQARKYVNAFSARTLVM
Sequence of Nuclear receptor subfamily 1 group I member 3 (Homo sapiens) (Q14994 whole entry, looked up, the tested form may be a part): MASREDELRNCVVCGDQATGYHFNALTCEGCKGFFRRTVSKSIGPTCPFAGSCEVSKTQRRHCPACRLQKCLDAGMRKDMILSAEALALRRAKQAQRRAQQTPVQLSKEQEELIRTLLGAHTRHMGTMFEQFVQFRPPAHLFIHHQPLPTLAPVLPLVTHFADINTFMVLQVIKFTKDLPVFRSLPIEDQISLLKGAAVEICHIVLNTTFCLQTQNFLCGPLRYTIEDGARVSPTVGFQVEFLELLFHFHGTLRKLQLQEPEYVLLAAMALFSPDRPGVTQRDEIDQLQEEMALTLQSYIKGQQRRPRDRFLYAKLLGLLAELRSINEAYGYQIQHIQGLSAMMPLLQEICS

`O=C1CCC(=O)N1`: the result in [1], in [2], in [3], in test [4], in [5] and in [6] was inactive. Moreover, the outcome in [7], in [8], in test [9], in test [10], in test [11] and in test [12] was inactive. The call in test [13], in test [14] and in test [15] was inactive.

As for `CC1COC(=O)O1` (configuration not stated), the outcome in test [1], in test [2], in [3], in test [4], in [16] and in test [6] was inactive. Moreover, the result in test [17], in test [10], in [12], in test [18], in [13] and in [14] was inactive. For the same compound, the result in test [15] was inactive. The AC50 in [7] was 10.3 nM (active).

Regarding `CN(C)c1ccc(C=O)cc1`, the result in [1], in test [2], in test [3], in [4], in test [5] and in [6] was inactive. In addition, the compound was called inactive in test [7], in test [17], in test [9], in test [10], in [11] and in [18]. The compound was classed as inactive in test [19], in test [13], in test [14] and in test [15].

With `O=S(=O)(O)c1cc(S(=O)(=O)O)c2c(N=Nc3ccccc3)c(O)ccc2c1`, the compound was classed as inactive in test [1], in test [2], in test [3], in test [4], in test [16] and in test [7]. Further, the result in test [17], in test [10], in test [11], in test [12], in [18] and in test [15] was inactive.

For the compound `CCC(C)(CCCC(C)C)OC(C)=O` (configuration not stated), the result in test [1], in [2], in test [3], in test [4], in [16] and in test [5] was inactive. The compound was called inactive in [8], in [17], in test [10], in test [11], in [12] and in test [19]. For the same compound, the call in test [13], in test [14] and in test [15] was inactive.
